Data published in the supplement of paper PMC3545927.
This is one part of the list. The true hit rate is not given.

Molecular target: furin, P09958
Assay: furin cleavage Z-score vs untreated control; higher = more cleavage, active = 3.5 or more, inactive = 1 or less, 8 variable residues between constant flanks
Procedure, shortened: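 The cleavage Z-score was derived for purified furin acting on 8-mer peptides held on magnetic beads and fused to a cDNA oligonucleotide. Digests lasted 7.5, 15 or 30 min at 1:10 enzyme:substrate in 50 mM HEPES pH 7.5 with CaCl2 and NaCl. Sequencing counts of released DNA, log-transformed against furin-free reactions, were lowess-adjusted and scaled by median absolute deviation.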

furin, P09958, sequence (P09958 whole entry): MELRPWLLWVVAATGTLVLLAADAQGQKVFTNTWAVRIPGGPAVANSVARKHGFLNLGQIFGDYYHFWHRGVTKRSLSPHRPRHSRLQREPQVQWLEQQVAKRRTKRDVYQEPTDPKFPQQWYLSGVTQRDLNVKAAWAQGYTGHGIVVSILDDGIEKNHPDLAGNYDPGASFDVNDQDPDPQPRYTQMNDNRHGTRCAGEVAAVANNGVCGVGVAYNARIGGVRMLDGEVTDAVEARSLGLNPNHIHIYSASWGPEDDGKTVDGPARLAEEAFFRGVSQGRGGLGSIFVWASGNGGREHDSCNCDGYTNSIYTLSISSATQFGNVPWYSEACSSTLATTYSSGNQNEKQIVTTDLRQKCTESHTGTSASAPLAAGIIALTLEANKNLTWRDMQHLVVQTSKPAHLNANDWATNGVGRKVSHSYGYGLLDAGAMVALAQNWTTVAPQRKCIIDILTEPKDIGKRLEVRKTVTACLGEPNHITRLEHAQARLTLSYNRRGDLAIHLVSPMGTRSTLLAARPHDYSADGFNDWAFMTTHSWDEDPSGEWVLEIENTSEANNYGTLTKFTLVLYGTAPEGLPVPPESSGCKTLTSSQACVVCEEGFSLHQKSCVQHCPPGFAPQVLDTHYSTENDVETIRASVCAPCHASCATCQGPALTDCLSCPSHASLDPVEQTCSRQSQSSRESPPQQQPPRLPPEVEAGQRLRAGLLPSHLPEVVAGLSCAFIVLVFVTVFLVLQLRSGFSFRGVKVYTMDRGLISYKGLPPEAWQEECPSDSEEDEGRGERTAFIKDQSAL

Sequence | furin cleavage Z-score (7.5 min) | furin cleavage Z-score (15 min) | furin cleavage Z-score (30 min)
CARPYCWHYPAGNASASA [HC402] | -0.0981 (inactive) | -0.342 (inactive) | -1.07 (inactive)
CAMEECSQILAGNASASA [HC1744] | 0.778 (inactive) | 0.663 (inactive) | 0.94 (inactive)
CALCTTPCSGAGNASASA [HC1945] | 0.463 (inactive) | -0.673 (inactive) | -0.438 (inactive)
CARNRRVTRRAGNASASA [FS-2163] | 10.8 (active) | 11.8 (active) | 10.4 (active)
CARNRRRVCKAGNASASA [FS-2162] | -0.833 (inactive) | -0.214 (inactive) | 0.898 (inactive)
CARNRRHIEKAGNASASA [FS-2283] | 6.22 (active) | 6.56 (active) | 6.5 (active)
CARNRRAFGDAGNASASA [FS-2732] | 6.61 (active) | 9.22 (active) | 8.81 (active)
CARNSRFRCRAGNASASA [FS-3013] | 0.23 (inactive) | 0.474 (inactive) | 0.565 (inactive)
CAKGKWVPGAAGNASASA [HC550] | 0.591 (inactive) | -0.0194 (inactive) | 1.21
CAEVVKSTWVAGNASASA [HC131] | -2.1 (inactive) | -0.614 (inactive) | -0.545 (inactive)
CAEVVTGTWVAGNASASA [HC142] | -0.000356 (inactive) | -0.439 (inactive) | 1.54
CAVVMCSMSYAGNASASA [HC2026] | -0.445 (inactive) | 0.764 (inactive) | 0.688 (inactive)
CAVKKRTKRDAGNASASA [FS-1579] | 13.7 (active) | 14.1 (active) | 11.3 (active)
CAAKRRTKRDAGNASASA [FS-1509] | 13.3 (active) | 12.3 (active) | 8.72 (active)
CAVVNTTKRDAGNASASA [FS-967] | 0.253 (inactive) | 1.14 | 0.849 (inactive)
CAMEMEECSQAGNASASA [HC1786] | 0.949 (inactive) | -0.743 (inactive) | 0.205 (inactive)
CAMEECSQRLAGNASASA [HC1753] | 0.426 (inactive) | -0.514 (inactive) | 1.09
CAWPTRRRRLAGNASASA [FS-109] | 8.56 (active) | 10.6 (active) | 9.39 (active)
CAQGERSRRLAGNASASA [FS-282] | 0.753 (inactive) | 4.38 (active) | 1.23
CACRARRRRLAGNASASA [FS-16] | 9.49 (active) | 9.51 (active) | 8.36 (active)
CALRGRSRRLAGNASASA [FS-135] | 3.28 | 5.92 (active) | 6.35 (active)
CAQDVRCRRLAGNASASA [FS-478] | 1.46 | 1.58 | 0.0369 (inactive)

Sequence | furin cleavage Z-score (7.5 min) | furin cleavage Z-score (15 min) | furin cleavage Z-score (30 min)
CAIYQCCDLDAGNASASA [HC1490] | -1.27 (inactive) | -0.493 (inactive) | -0.515 (inactive)
CAPCTINYTIAGNASASA [HC470] | -0.109 (inactive) | -0.36 (inactive) | -0.753 (inactive)
CAEFEVPCHRAGNASASA [HC2447] | 1.12 | 0.425 (inactive) | 0.814 (inactive)
CALRQRRRRLAGNASASA [FS-1233] | 7.25 (active) | 8.53 (active) | 7.51 (active)
CAGRGRRRRLAGNASASA [FS-1204] | 0.638 (inactive) | 1.19 | 1.19
CAEPARRRRLAGNASASA [FS-1193] | 3.5 (active) | 3.06 | 4.29 (active)
CASTVCSAHLAGNASASA [HC2510] | 0.637 (inactive) | 0.629 (inactive) | 0.755 (inactive)
CAALNRTGRSAGNASASA [FS-748] | 9.18 (active) | 11.6 (active) | 9.72 (active)
CAMLAEQFKQAGNASASA [HC1022] | 1.62 | -0.39 (inactive) | 0.514 (inactive)
CAALNRRKKQAGNASASA [FS-747] | 3.62 (active) | 5.46 (active) | 3.99 (active)
CATCNRRKKEAGNASASA [FS-1492] | 0.181 (inactive) | 1.51 | 1.86
CAELSRTGRSAGNASASA [FS-22] | 3.94 (active) | 5.44 (active) | 5.19 (active)
CASRVRTGRSAGNASASA [FS-1417] | 9.44 (active) | 9.57 (active) | 7.69 (active)
CASCSSNVSVAGNASASA [HC1553] | 1.25 | -0.606 (inactive) | 0.334 (inactive)
CAVVCCSDSYAGNASASA [HC2051] | -1.19 (inactive) | 0.168 (inactive) | -0.153 (inactive)
CAEVPCHRGSAGNASASA [HC2396] | 0.0196 (inactive) | 1.61 | 1.87
CAGSCRRARSAGNASASA [FS-1333] | 8.24 (active) | 6.66 (active) | 7.27 (active)
CAYGLRDARSAGNASASA [FS-900] | -0.0484 (inactive) | -0.398 (inactive) | -0.0248 (inactive)
CAQDARRARSAGNASASA [FS-845] | 6 (active) | 7.49 (active) | 7.26 (active)
CAYGRRRRRSAGNASASA [FS-519] | 9.52 (active) | 10.7 (active) | 8.36 (active)
CAGRRLARGSAGNASASA [HC1254] | 3.43 | 4.7 (active) | 6.13 (active)
CAPYILKRGSAGNASASA [NG2] | 1.17 | 0.28 (inactive) | 0.586 (inactive)
